Compound activity deposited in PubChem by National Center for Advancing Translational Sciences (NCATS).
Pf Dd2 growth – qHTS Primary assay for Inhibitors of Plasmodium falciparum Dd2 growth in vitro; P. falciparum Dd2 growth, SYBR Green, 72 h; Potency, µM (highest dose often 28.9 µM), usual class: inhibitors; 4.3% of 120,000 active; AID 1347417, 2020; active = well fitted inhibition curve with a large enough effect; note: nearly all actives have a fitted effect of over 65% in size
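Infected erythrocytes (Dd2, 0.3% parasitemia, 2.5% hematocrit final) are added to compound in RPMI-1640/Albumax II medium, grown 72 h at 37C in low oxygen, then lysed with saponin/Triton-X containing SYBR Green and read by fluorescence.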
Large screens that a line does not name were inactive. Shown is part of a subset that was picked to be rich in hits.

O=C(CN1C(=O)COc2ccc(S(=O)(=O)N3CCOCC3)cc21)N1CCN(c2ccccc2F)CC1	none
O=C1CCN(C(=O)C2CCCC2)CCCC(c2nc(-c3ccccc3)no2)CCN1 (configuration not stated)	none
O=C(NCc1cccnc1)C1CCc2nnc(-c3ccc(Cl)nc3)n21 (configuration not stated)	none
O=C(Cc1ccc(Cl)cc1)N1CCC(n2cc(-c3nc(-c4ccccc4)no3)nn2)CC1	Pf Dd2 growth 2µM
CCOc1ccc(S(=O)(=O)N(CC(=O)Nc2ccc(OC)cc2OC)c2ccccc2)cc1	none
COc1cccc(CSc2nc3ccccc3c3nc(CCn4c(C)nc5ccccc54)nn23)c1	none
O=C1NCCCCCCN(Cc2cccc(F)c2)[C@H]2C[C@H](C(=O)N3CCc4ccccc4C3)C[C@@H]12	Pf Dd2 growth 3.5µM
Cc1cc(-c2ccc(F)c(C(N)=O)c2)cc(C(C)(C)C)c1	none
CC(=O)N1CCC(N2C[C@@H](F)[C@@H](OCc3nc4cc(C)c(C)cc4[nH]3)C2)CC1	none
O=C(CN1CCCc2nc(C3CC3)ncc2C1=O)NCc1cccnc1	none
COc1ccccc1NC(=O)Cn1c(SCC(=O)Nc2ccc(F)cc2)nc2ccccc21	none
NC(=O)Cn1ccc2cc(OCC3CCN(C(=O)C4CC4)CC3)cnc21	none
CC1CCCN(Cc2c(O)ccc3c(=O)c(-c4ccccc4Cl)c(C(F)(F)F)oc23)C1 (configuration not stated)	Pf Dd2 growth 0.89µM
CN(c1ccccc1)c1ccc2nnc(-c3cc(C(=O)NCc4ccncc4)ccn3)n2n1	none
CC(C)C1CN(C(=O)c2n[nH]c3c2CCC3)CCC(=O)N1CC1CC1 (configuration not stated)	none
COc1ccc(-c2noc([C@@H]3CCCN3C(=O)c3ccncc3)n2)cc1OC	none
Cc1noc(-c2cccc(F)c2)c1C(=O)NCCCc1ccccc1	none
CCc1ccc(Nc2sc(C(=O)c3ccc(F)cc3)c(N)c2S(=O)(=O)c2ccccc2)cc1	Pf Dd2 growth 8.9µM
COCCc1noc(C2CN(C(=O)C(C)C)C2)n1	none
CCC[C@H]1CN(S(C)(=O)=O)C[C@@H]1NC(=O)CCc1cc(=O)[nH]o1	none
O=C(Nc1cccc(-c2cccc(Cl)c2)c1)C1CCN(Cc2cccc(O)c2)CC1	Pf Dd2 growth 4µM
O=C1CCN(C2CCC2)CCCC(c2nc(-c3cccnc3)no2)CCN1 (configuration not stated)	none
COc1ccc(-c2noc(CC3CCN(C(=O)Cc4ccsc4)CC3)n2)cc1	none
Cc1ccc(C(=O)Nc2nc3n(n2)C(c2ccccc2)C=C(c2ccccc2)N3)cc1 (configuration not stated)	Pf Dd2 growth 11µM
COc1cccc(C(=O)NC(c2ccc(Cl)cc2)c2cc(Cl)c3cccnc3c2O)c1 (configuration not stated)	Pf Dd2 growth 3.2µM
COc1cccc(C(=O)N2CCC(n3cc(-c4nc(-c5ccccc5)no4)nn3)CC2)c1	none
COC(=O)c1ccc(OCC2c3cc(OC)c(OC)cc3CCN2C(=O)Cc2ccc(OC)c(OC)c2)cc1 (configuration not stated)	Pf Dd2 growth 11.2µM
COc1ccc(OC)c(C2CC(=O)c3c([nH]c(C(=O)OC4CCC(C)CC4)c3C)C2)c1 (configuration not stated)	Pf Dd2 growth 10µM
COc1cc2c(cc1OCC1CC1)NC(=O)C21CCN(c2cc(NC3CC3)ncn2)CC1	none
CCn1cnnc1CC1CCN(C(=O)c2ccc(OC)cc2)C1 (configuration not stated)	none
COC(=O)C1=C(C)NC(=O)C1(NC(=O)c1ccc(Cl)cc1)C(F)(F)F (configuration not stated)	none
O=C1CCN(C(=O)COc2ccccc2)CCCC(c2nc(-c3cnccn3)no2)CCN1 (configuration not stated)	none
COc1cccc(CNC(=O)C2CCCN(S(=O)(=O)N(C)c3ccc(F)cc3)C2)c1OC (configuration not stated)	none
COc1ccc(NC(=O)c2nc(-c3ccc(C)cc3)n3c2CCCCC3)c(OC)c1	none
COc1ccc(Cl)cc1NC(=O)c1c(NCc2sccc2C)sc2c1CCCC2	Pf Dd2 growth 13µM
CCCc1cnc(C)nc1NCC1CNCCOC1 (configuration not stated)	none
Cc1cccc(NC(=O)N2CC(c3nnc(-c4ccncc4)o3)C3(CCOCC3)C2)c1C (configuration not stated)	none
COc1ccc(CN2Cc3[nH]cnc3C[C@H]2c2nc(-c3ccccn3)no2)cc1	none
CC1CCCCN1C(=O)CSc1n[nH]c(-c2ccccc2)n1 (configuration not stated)	none
CCOc1ccccc1N(CC)C(=O)Cn1ncc2c1-c1ccccc1OC2	none
COc1ccc2c(c1)c1c(c(=O)n(CCc3ccccc3)c(=O)n1Cc1ccc(F)cc1)n2C	none
COc1cccc(CNC[C@H]2O[C@H](Cc3cc(-c4ccccc4)on3)CC[C@@H]2O)c1	Pf Dd2 growth 2.5µM
Cc1cccc(-c2nc(CCNC(=O)COc3ccccc3)cs2)c1	none
O=C(c1cccnc1)N1CCC2(C1)C(=NC1CCCC1)NC(=O)N2c1cccnc1 (configuration not stated)	none
Cc1ccccc1CN1CCc2nc(C(=O)N3CCOCC3)oc2CC1	none
Cc1ccc(C)c(Cn2nc(-c3cc(C)ccc3C)ccc2=O)c1	none
COc1ccc(-c2cc(N3CCN(C(=O)c4cc(C)cc(C)c4)CC3)n[nH]2)cc1	none
CC(C)c1nc2c(NC(=O)Nc3cccc(Cl)c3)cccn2n1	none
COc1cccc(N2C(=O)NC(=NC3CCCCC3)C23CCCN(C(=O)c2ccccc2)C3)c1 (configuration not stated)	none
O=C(c1ccc(Br)s1)N(Cc1cccnc1)c1nc2ccc(F)cc2s1	Pf Dd2 growth 2.51µM
N#Cc1ccc(CN2CCCCCCNC(=O)[C@@H]3C[C@@H](C(=O)N4CCc5ccccc5C4)C[C@@H]32)cc1	Pf Dd2 growth 2.8µM
Cc1cnn(C(C)c2nc(-c3ccc(C)nn3)no2)c1 (configuration not stated)	none
O=c1n(-c2ccc(Cl)cc2)nc2n1CCN(Cc1ccc(C(F)(F)F)cc1)C2	none
Cc1cnc(CC2CCN(C(=O)Nc3ccccc3F)C2)n1C(C)C (configuration not stated)	none
Cc1cc(=O)n(CC(=O)N[C@@H]2CCOC[C@H]2Oc2ccccn2)nc1C	none
CCc1noc(-c2nc(Cc3cccc(F)c3)no2)n1	none
CCS(=O)(=O)NCC1(COc2ccc(S(C)(=O)=O)cc2)C[C@@H](O)[C@@H](O)C1 (some centres not stated)	none
CC(C)c1ccc(NC(=O)Cn2nnc(C(=O)NCc3ccc4c(c3)OCO4)c2N)cc1	none
CCn1ccnc1CN(C)c1ccc(-c2nc(C3CC3)no2)cn1	none
Cc1ccc(C(=O)N2CCC(n3cc(-c4nc(C5CC5)no4)nn3)C2)s1 (configuration not stated)	Pf Dd2 growth 10µM
CCOC(=O)C1CCN(C(=O)Cn2c(=O)cc(C)c3c(C)nn(C)c32)CC1	none
CCOC(=O)c1cc(-c2ccc(OC)cc2)n(CCC(=O)NC2CCCCC2)c1C	none
COc1cccc(-c2nnnn2[C@H]2CO[C@H]3[C@@H]2OC[C@@H]3NC(=O)Nc2ccc(Oc3ccccc3)cc2)c1	none
CC(=O)Nc1ccc(-n2c(CCC(=O)O)ccc2-c2ccc(Br)cc2)cc1	none
